This note sets out measurements from the supplement of paper PMC12645437, “Orthogonal IMiD-Degron Pairs Induce Selective Protein Degradation in Cells” (ACS Chemical Biology, 2025).

In all, about 8,300 sequences were measured (“log2 fold change of degron read counts, EGFP-low vs EGFP+ sorted cells (limma voom), compound-induced degradation”: median about -1.1, highest 2% from about 3.2 on). The sample as a whole holds a higher share of the highest values than the screen did.

The experiment deals with T1, CRBN, Q96SW2.
T1 chain: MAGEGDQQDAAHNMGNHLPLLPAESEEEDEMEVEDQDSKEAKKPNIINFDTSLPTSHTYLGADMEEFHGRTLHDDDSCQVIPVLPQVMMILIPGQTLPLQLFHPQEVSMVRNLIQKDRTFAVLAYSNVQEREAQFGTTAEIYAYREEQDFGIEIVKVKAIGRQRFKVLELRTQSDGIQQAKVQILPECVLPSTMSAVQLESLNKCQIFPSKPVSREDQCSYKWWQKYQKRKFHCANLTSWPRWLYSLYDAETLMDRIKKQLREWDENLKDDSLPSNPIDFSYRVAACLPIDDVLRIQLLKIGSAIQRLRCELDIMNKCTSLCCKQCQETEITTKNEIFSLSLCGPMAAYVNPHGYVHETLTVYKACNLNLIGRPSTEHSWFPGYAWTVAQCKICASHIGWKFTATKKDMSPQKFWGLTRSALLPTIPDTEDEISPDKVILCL
Put plainly: log2 fold change of degron read counts, EGFP-low vs EGFP+ sorted cells (limma voom), compound-induced degradation; higher = more compound-induced degradation of the degron-EGFP fusion; degrons are variants of IKZF1/3 zinc finger 2; compound dose not given here. The following applies: Jurkat, 18 h.

Setting [1] is: compound: compound 19 (5-tert-butyl-thalidomide).
[2] abbreviates: compound: compound 22 (5-morpholino-thalidomide).
The mark [3] stands for this setting: compound: compound 33 (diphenyl IMiD analogue).
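Note: pooled lentiviral library of zinc finger degron-EGFP fusions in mCherry-positive Jurkat cells, FACS-sorted after compound exposure, with degron abundance counted by next-generation sequencing.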

Take FECEICGADFTQKGNLLRHIKL [46F_47E_49E_50I_52G_53A_54D_55F_67L_, Q9UKT9]: the “log2 fold change of degron read counts” value was -1.96 under setting [1], -2.74 under setting [2], 0.273 under setting [3] and 0.225 (compound: thalidomide).

With LVCPICGFNCTQKGNLLRHIKL [46L_47V_49P_50I_52G_53F_54N_55C_67L_, Q9UKT9], the “log2 fold change of degron read counts” value under setting [1] is -0.376, the “log2 fold change of degron read counts” value under setting [2] is 1.56, the “log2 fold change of degron read counts” value under setting [3] was 1.51 and the “log2 fold change of degron read counts” value (compound: thalidomide) worked out at 2.74.

LWCPICGFPCTQKGNLLRHIKL [46L_47W_49P_50I_52G_53F_54P_55C_67L_, Q9UKT9]: the “log2 fold change of degron read counts” value reads like this: under setting [1], 1.54; under setting [2], 1.47; under setting [3], 1.88; (compound: thalidomide) 1.22.

With FICPICGHPFTQKGNLLRHIKL [46F_47I_49P_50I_52G_53H_54P_55F_67L_, Q9UKT9], the “log2 fold change of degron read counts” value by setting is: under setting [1], -1.76; under setting [2], -0.823; under setting [3], -0.563; (compound: thalidomide) 0.027.

Take FMCPICGAPFTQKGNLLRHIKL [46F_47M_49P_50I_52G_53A_54P_55F_67L_, Q9UKT9]: the “log2 fold change of degron read counts” value is 3.36 under setting [1], 3.49 under setting [2], 3.09 under setting [3] and 2.98 (compound: thalidomide).

With FACPICGADFTQKGNLLRHIKL [46F_47A_49P_50I_52G_53A_54D_55F_67L_, Q9UKT9], the “log2 fold change of degron read counts” value runs as follows: under setting [1], 2.75; under setting [2], 0.745; under setting [3], 0.673; (compound: thalidomide) 0.2.

Take FMCPICGAMFTQKGNLLRHIKL [46F_47M_49P_50I_52G_53A_54M_55F_67L_, Q9UKT9]: the “log2 fold change of degron read counts” value reads like this: under setting [1], -0.414; under setting [2], -0.22; under setting [3], 1.72; (compound: thalidomide) 0.511.

For FQCPICGAPFTQKGNLLRHIKL [46F_47Q_49P_50I_52G_53A_54P_55F_67L_, Q9UKT9], the “log2 fold change of degron read counts” value by setting is: under setting [1], 3.38; under setting [2], 3.6; under setting [3], 2.53; (compound: thalidomide) 3.65.

For FICPICGADFTQKGNLLRHIKL [46F_47I_49P_50I_52G_53A_54D_55F_67L_, Q9UKT9], the “log2 fold change of degron read counts” value runs as follows: under setting [1], -0.647; under setting [2], 0.966; under setting [3], 1.15; (compound: thalidomide) 1.89.

For the sequence FACPICGAMFTQKGNLLRHIKL [46F_47A_49P_50I_52G_53A_54M_55F_67L_, Q9UKT9], the “log2 fold change of degron read counts” value by setting is: under setting [1], 2.8; under setting [2], 1.12; under setting [3], 0.702; (compound: thalidomide) 0.265.

In the case of FACPICGAPFTQKGNLLRHIKL [46F_47A_49P_50I_52G_53A_54P_55F_67L_, Q9UKT9], the “log2 fold change of degron read counts” value runs as follows: under setting [1], 3.7; under setting [2], 3.03; under setting [3], 1.56; (compound: thalidomide) 2.64.

For FQCPICGRPFTQKGNLLRHIKL [46F_47Q_49P_50I_52G_53R_54P_55F_67L_, Q9UKT9], the “log2 fold change of degron read counts” value runs as follows: under setting [1], 0.103; under setting [2], 1.27; under setting [3], 0.384; (compound: thalidomide) 2.92.

In the case of FQCPICGAFFTQKGNLLRHIKL [46F_47Q_49P_50I_52G_53A_54F_55F_67L_, Q9UKT9], the “log2 fold change of degron read counts” value was -1.33 under setting [1], -0.0266 under setting [2], 2.3 under setting [3] and 2.67 (compound: thalidomide).

With FMCPICGADFTQKGNLLRHIKL [46F_47M_49P_50I_52G_53A_54D_55F_67L_, Q9UKT9], the “log2 fold change of degron read counts” value reads like this: under setting [1], -1.3; under setting [2], -0.0353; under setting [3], 2.99; (compound: thalidomide) 1.23.

In the case of FICPICGAPFTQKGNLLRHIKL [46F_47I_49P_50I_52G_53A_54P_55F_67L_, Q9UKT9], the “log2 fold change of degron read counts” value was 1.94 under setting [1], 3.65 under setting [2], 2.52 under setting [3] and 3.16 (compound: thalidomide).

Take FDCNICGAQFTQKGNLLRHIKL [46F_47D_49N_50I_52G_53A_54Q_55F_67L_, Q9UKT9]: the “log2 fold change of degron read counts” value was -0.355 under setting [1], -0.127 under setting [2], -0.237 under setting [3] and 0.552 (compound: thalidomide).

Turning to FRCEQCGALFTQKGNLLRHIKL [46F_47R_49E_50Q_52G_53A_54L_55F_67L_, Q9UKT9], the “log2 fold change of degron read counts” value is -3.49 under setting [1], -2.97 under setting [2], -0.178 under setting [3] and -1.64 (compound: thalidomide).

Turning to FRCPICGHTFTQKGNLLRHIKL [46F_47R_49P_50I_52G_53H_54T_55F_67L_, Q9UKT9], the “log2 fold change of degron read counts” value runs as follows: under setting [1], -2.68; under setting [2], -2.91; under setting [3], -2.15; (compound: thalidomide) -2.02.

FSCEICGRYFTQKGNLLRHIKL [46F_47S_49E_50I_52G_53R_54Y_55F_67L_, Q9UKT9]: the “log2 fold change of degron read counts” value is, setting by setting: under setting [1], -0.304; under setting [2], -1.64; under setting [3], -1.28; (compound: thalidomide) -1.44.

For FDCNICGARFTQKGNLLRHIKL [46F_47D_49N_50I_52G_53A_54R_55F_67L_, Q9UKT9], the “log2 fold change of degron read counts” value under setting [1] worked out at 1.3, the “log2 fold change of degron read counts” value under setting [2] is 0.634, the “log2 fold change of degron read counts” value under setting [3] was -0.123 and the “log2 fold change of degron read counts” value (compound: thalidomide) turned out to be 1.24.

In the case of LFCPICGFMCTQKGNLLRHIKL [46L_47F_49P_50I_52G_53F_54M_55C_67L_, Q9UKT9], the “log2 fold change of degron read counts” value came out at 2.71 under setting [1], 2.77 under setting [2], 2.05 under setting [3] and 0.947 (compound: thalidomide).

For FQCPICGRDFTQKGNLLRHIKL [46F_47Q_49P_50I_52G_53R_54D_55F_67L_, Q9UKT9], the “log2 fold change of degron read counts” value is -1.62 under setting [1], -1.68 under setting [2], 0.2 under setting [3] and 1.58 (compound: thalidomide).

Turning to FECPQCGAVFTQKGNLLRHIKL [46F_47E_49P_50Q_52G_53A_54V_55F_67L_, Q9UKT9], the “log2 fold change of degron read counts” value is, setting by setting: under setting [1], -2.29; under setting [2], -2.41; under setting [3], 0.278; (compound: thalidomide) 0.0294.

On to FWCPICGAMFTQKGNLLRHIKL [46F_47W_49P_50I_52G_53A_54M_55F_67L_, Q9UKT9], for which the “log2 fold change of degron read counts” value is, setting by setting: under setting [1], 2.54; under setting [2], 2.77; under setting [3], 2; (compound: thalidomide) 0.329.

On to FWCNICGAPFTQKGNLLRHIKL [46F_47W_49N_50I_52G_53A_54P_55F_67L_, Q9UKT9], for which the “log2 fold change of degron read counts” value by setting is: under setting [1], 2.88; under setting [2], 2.66; under setting [3], 1.69; (compound: thalidomide) 0.25.

Regarding FTCPICGHPFTQKGNLLRHIKL [46F_47T_49P_50I_52G_53H_54P_55F_67L_, Q9UKT9], the “log2 fold change of degron read counts” value is -1.82 under setting [1], -0.901 under setting [2], 0.0444 under setting [3] and 0.479 (compound: thalidomide).

Regarding FTCPICGAPFTQKGNLLRHIKL [46F_47T_49P_50I_52G_53A_54P_55F_67L_, Q9UKT9], the “log2 fold change of degron read counts” value is, setting by setting: under setting [1], 2.68; under setting [2], 3.44; under setting [3], 2.65; (compound: thalidomide) 3.25.

For FHCPICGAPFTQKGNLLRHIKL [46F_47H_49P_50I_52G_53A_54P_55F_67L_, Q9UKT9], the “log2 fold change of degron read counts” value under setting [1] was determined as 3.64, the “log2 fold change of degron read counts” value under setting [2] was 3.39, the “log2 fold change of degron read counts” value under setting [3] came to 2.87 and the “log2 fold change of degron read counts” value (compound: thalidomide) is 2.28.

With FTCPICGADFTQKGNLLRHIKL [46F_47T_49P_50I_52G_53A_54D_55F_67L_, Q9UKT9], the “log2 fold change of degron read counts” value was -0.0637 under setting [1], 1.88 under setting [2], 2.02 under setting [3] and 2.53 (compound: thalidomide).

As to FHCDICGAPFTQKGNLLRHIKL [46F_47H_49D_50I_52G_53A_54P_55F_67L_, Q9UKT9], the “log2 fold change of degron read counts” value under setting [1] came to 3.18, the “log2 fold change of degron read counts” value under setting [2] was 2.85, the “log2 fold change of degron read counts” value under setting [3] came to 1.67 and the “log2 fold change of degron read counts” value (compound: thalidomide) stood at 0.346.

Take FWCPICGAPFTQKGNLLRHIKL [46F_47W_49P_50I_52G_53A_54P_55F_67L_, Q9UKT9]: the “log2 fold change of degron read counts” value was 3.28 under setting [1], 3.35 under setting [2], 2.63 under setting [3] and 1.37 (compound: thalidomide).

Take FGCPICGADFTQKGNLLRHIKL [46F_47G_49P_50I_52G_53A_54D_55F_67L_, Q9UKT9]: the “log2 fold change of degron read counts” value under setting [1] turned out to be 1.78, the “log2 fold change of degron read counts” value under setting [2] stood at 0.634, the “log2 fold change of degron read counts” value under setting [3] was 1.7 and the “log2 fold change of degron read counts” value (compound: thalidomide) came out at 0.267.

Regarding FGCPICGAPFTQKGNLLRHIKL [46F_47G_49P_50I_52G_53A_54P_55F_67L_, Q9UKT9], the “log2 fold change of degron read counts” value under setting [1] was 3.74, the “log2 fold change of degron read counts” value under setting [2] came to 2.38, the “log2 fold change of degron read counts” value under setting [3] is 1.84 and the “log2 fold change of degron read counts” value (compound: thalidomide) stood at 1.66.

Consider FGCNICGAPFTQKGNLLRHIKL [46F_47G_49N_50I_52G_53A_54P_55F_67L_, Q9UKT9], for which the “log2 fold change of degron read counts” value under setting [1] stood at 0.653, the “log2 fold change of degron read counts” value under setting [2] is 0.355, the “log2 fold change of degron read counts” value under setting [3] was determined as 0.00441 and the “log2 fold change of degron read counts” value (compound: thalidomide) is -0.248.

For FHCPICGADFTQKGNLLRHIKL [46F_47H_49P_50I_52G_53A_54D_55F_67L_, Q9UKT9], the “log2 fold change of degron read counts” value was -0.22 under setting [1], -0.857 under setting [2], 0.863 under setting [3] and -0.761 (compound: thalidomide).
